Measurements: PubChem BioAssay (NCATS)
Results filed as inconclusive are left out. A call without a number means that no potency is given here. Active and inactive are the calls of the source. Calls come from the whole dose curve; as a rule, active = well fitted cell-killing curve with a large enough effect; inconclusive = small, poorly fitted or top-dose-only effect, or effect the other way; inactive = no such curve, though single readings can be large or run the other way.

Assay: Quantitative highthroughput screen to assess conditional lethalithy of SEM cells grown in RPMI1640 with dialyzed fetal bovine serum (RPMI+ds) (AID 1963884); note: nearly all actives have a fitted effect of over 35% in size
Conditions: SEM B-ALL cells, RPMI+dialyzed FBS, CellTiter-Glo viability, 48 h; series mostly up to 45.8 µM
Text: Assay Provider: Jason Cantor Ph.D.
Department of Biochemistry
University of Wisconsin-Madison, Madison, WI, USA
Chemical screening studies have identified drug sensitivities across hundreds of cancer cell lines but most putative therapeutics fail to translate. Discovery and development of drug candidates in models that more accurately reflect nutrient levels in human blood is a major challenge. Here we performed high-throughput screens in conventional versus Human Plasma-Like Medium (HPLM) to identify compounds that were "missed" when screening using the artificial culture condition. Sets of conditional anticancer compounds spanned phases of clinical development and included non-oncology drugs were assessed. […] We also traced conditional phenotypes for several chemotherapeutics to availability of HPLM-specific metabolites and confirmed others for compounds whose reported targets are encoded by nonessential genes. Our findings establish generalizable strategies for exploiting conditional lethality in HPLM to reveal therapeutic candidates and mechanisms of action in cancer cells.
Described herein are the results of each viability screens against three cell lines: NOMO1 (an acute myeloid leukemia cell line); P12-Ichikawa (a T-cell acute lymphoblastic leukemia); and SEM (a B-cell ALL). Each assay was screened using 3 different cell culture media: homemade human plasma-Like medium with 10% dialyzed fetal bovine serum (HPLM+ds); RPMI1640 with 10% untreated FBS and 5mM glucose (RPMI+s); and RPMI1640 with 10% dialyzed fetal bovine serum and 5 mM glucose (RPMI+ds).
PROTOCOL TABLE (as described by Inglese J, Shamu CE and Guy RK. 2007)
SEQUENCE No. (e.g., 1, 2, 3, etc.); […] (e.g., Cells, Incubation, Reagent, etc.); VALUE and DESCRIPTION.
1; Cells; 5 uL; white, solid bottom 1536-well Greiner assay plate.
2; Compounds; 23 nL; Kalypsis pin tool (Wako USA) equipped with a 1536-well pin head to transfer to the assay plates.
3; Incubation; 48 hours; 37C incubation.
4; Reagent; 3 uL; CellTiter Glo (Promega).
5; Incubation; 5 min, room temperature
6; Detection; Luminescence, Viewlux PerkinElmer.
NOTES (numbers refer to Sequence numbers above)
1. Briefly, 5 ul of cell reagent was dispensed using a Multidrop Combi Dispenser. The NOMO1 and SEM cells were plated at 500 cells/well and the P12-Ichikawa line at 1000 cells/well.
2. After seeding the cells, 23 nL of MIPE 4.1 library compounds (in DMSO) were added to each plate using a Kalypsys 1536 Pintool dispenser. Bortezomib at final concentration of […] and DMSO were added to each plate as positive and negative controls respectively. For each screen, MIPE 4.1 compounds were added over an eleven-point concentration range […] in 3-fold dilutions.
3. Each plate was covered with a stainless steel gasketed lid to prevent evaporation and incubated for 48 hour at 37C, 95% relative humidity, and 5% CO2.
4-5. Three microliter CellTilter-GloTM luminescent substrate mix (Promega) reagent was added to the assay plate and incubated at room temperature for 5 min.
6. The luminescence signal was measured using a ViewLux (PerkinElmer) multiplate reader with a 2 second exposure time per plate. Data for each compound were normalized as percent viability such that measurements for DMSO and the empty well controls in each plate were defined as 100% and 0%, respectively.
Potency is the fitted concentration of half-maximal effect.

Row | SMILES | Potency
1 | O=C1CCC[C@@H]2[C@H]3CCCN4CCC[C@@H](CN12)[C@@H]34 | inactive
2 | C[C@@]12OC(=O)[C@]1([C@@H](O)[C@@H]1C=CCCC1)NC(=O)[C@H]2CCCl | 0.0469 µM (active)
3 | NC1=NC(=O)N2CC12 (stereo not given) | 2.96 µM (active)
4 | Cc1sc2c(c1C)C(c1ccc(Cl)cc1)=N[C@@H](CC(=O)OC(C)(C)C)c1nnc(C)n1-2 | 0.209 µM (active)
5 | C[C@H]1CCCC=CC2C[C@H](O)C[C@@H]2[C@H](O)C=CC(=O)O1 (stereo not given in full) | inactive
6 | CC(C)(C)[C@]1(O)C[C@@H]2OC(=O)C[C@@]23C(=O)O[C@@H]2OC(=O)[C@H](O)C213 (stereo not given in full) | inactive
7 | CC(C)[C@]12O[C@@H]1[C@@H]1O[C@]13[C@]1(O[C@H]1C[C@@H]1C4=C(CC[C@@]13C)C(=O)OC4)[C@H]2O | 0.0012 µM (active)
8 | Cc1cccc(C)c1NC(=O)CN1CCCC1=O | inactive
9 | COc1ccc(C(=O)c2c(C)n(CCN3CCOCC3)c3ccccc23)cc1 | inactive
10 | C[C@]12CC[C@H]3[C@@H](CCC4=CC(=O)CC[C@@]43C)[C@H]1CC[C@H]2O | inactive
11 | O=[N+]([O-])c1ncc[nH]1 | inactive
12 | CC(=O)N(C)c1cccc(-c2ccnc3c(C(=O)c4cccs4)cnn23)c1 | inactive
13 | CCN(CC)C(=O)c1ccc(C2=CC3(CCNCC3)Oc3cccc(O)c32)cc1 | inactive
14 | CC=C(C)C(=O)O[C@H]1C(C)=C2[C@@H]3OC(=O)[C@@](C)(O)[C@@]3(O)[C@@H](OC(=O)CCC)C[C@](C)(OC(C)=O)[C@@H]2[C@@H]1OC(=O)CCCCCCC | 0.0332 µM (active)
15 | COc1cc(OC)c(OC)cc1C=O | inactive
16 | CC(=CCCC1=CCC(C2=CC(=O)OC2O)OC1O)CCC1=C(C)CCCC1(C)C (stereo not given) | inactive
17 | O=C(Oc1ccc([N+](=O)[O-])cc1)N1CCN(Cc2cccc(Oc3ccccc3)c2)CC1 | inactive
18 | CN(C)[C@@H]1C(=O)C(C(N)=O)=C(O)[C@@]2(O)C(=O)C3=C(O)c4c(O)cccc4[C@@](C)(O)[C@H]3[C@H](O)[C@@H]12 | inactive
19 | CN(C)[C@@H]1C(=O)C(C(N)=O)=C(O)[C@@]2(O)C(=O)C3=C(O)c4c(O)cccc4[C@@](C)(O)[C@H]3C[C@@H]12 | inactive
20 | C[C@]12CC[C@@H]3[C@@H](CCC4=CC(=O)CC[C@@H]43)[C@@H]1CC[C@@H]2OC(=O)CCc1ccccc1 | inactive

Row | SMILES | Potency
21 | CC(C)(O)C(=O)Nc1ccc([N+](=O)[O-])c(C(F)(F)F)c1 | inactive
22 | C[C@@H]1CC[C@@]2(OC1)O[C@H]1C[C@H]3[C@@H]4CC=C5C[C@@H](O[C@@H]6O[C@H](CO)[C@@H](O[C@@H]7O[C@@H](C)[C@H](O)[C@@H](O)[C@@H]7O)[C@H](O)[C@@H]6O[C@@H]6O[C@@H](C)[C@H](O)[C@@H](O)[C@@H]6O)CC[C@]5(C)[C@@H]4CC[C@]3(C)[C@@H]1[C@H]2C | 14.8 µM (active)
23 | C#C[C@]1(O)C=C[C@@H]2[C@@H]3CCC4=CC(=O)CC[C@@H]4[C@H]3CC[C@@]21CC | inactive
24 | Cn1cc(C2=C(c3cn(C4CCN(Cc5ccccn5)CC4)c4ccccc34)C(=O)NC2=O)c2ccccc21 | 5.9 µM (active)
25 | COC1(CS(=O)c2ccccc2)CCN(CCc2c[nH]c3ccc(F)cc23)CC1 (stereo not given) | inactive
26 | CCOC(=O)c1cncn1[C@H](C)c1ccccc1 | inactive
27 | CC(C)(C)c1cc(C=C(C#N)C#N)cc(Br)c1O | inactive
28 | O=C1C=CC[C@@H]2[C@H]3CCCN4CCC[C@@H](CN12)[C@@H]34 | inactive
29 | CN(C)CCc1ccc(O)cc1 | inactive
30 | CCc1c(C(=O)C(N)=O)c2c(OCC(=O)O)cccc2n1Cc1ccccc1 | inactive
31 | C[C@@H]1CC[C@H]2[C@@H](C)C(=O)O[C@@H]3O[C@@]4(C)CC[C@H]1[C@]32OO4 | inactive
32 | CN(C)CCN(C)CCc1ccc(Cl)c(Cl)c1 | inactive
33 | Cc1[nH]nc2ccc(-c3cncc(OC[C@@H](N)Cc4c[nH]c5ccccc45)c3)cc12 | 0.418 µM (active)
34 | O=P1(N(CCCl)CCCl)NCCCO1 (stereo not given) | 9.35 µM (active)
35 | CCC1(c2ccc(N)cc2)CCC(=O)NC1=O (stereo not given) | inactive
36 | COC(=O)[C@@H](N)CCCN=C(N)N[N+](=O)[O-] | inactive
37 | CC[C@H]1C=CC=CC[C@@H](C)[C@H](O)[C@@](C)(O)C(=O)[C@@H](C)[C@H](O)[C@@H](C)C(=O)[C@@H](C)[C@H](O)[C@@H](C)C=CC(=O)O[C@@H]2[C@@H](C)[C@H](CC1)O[C@]1(CC[C@H](C)[C@H](C[C@@H](C)O)O1)[C@H]2C | 4.69 µM (active)
38 | CCN1CCN(C(=O)Cc2ccc(Nc3ncc(F)c(Nc4ccc(C(=O)Nc5ccccc5Cl)cc4)n3)cc2)CC1 | 4.69 µM (active)
39 | Clc1ccccc1C(c1ccccc1)(c1ccccc1)n1cccn1 | inactive
40 | C[C@]12CC[C@H]3[C@@H](CCC4=CC(=O)CC[C@@]43C)[C@H]1CC[C@H]2OC(=O)CCC1CCCC1 | inactive
